# Measured values: PubChem BioAssay (NCI)
# About 79,000 compounds went through this panel and 15% of them were active in at least one assay; those are over-represented in the sample as a whole. Values without a mark were called inactive. Active and inactive are the calls of the source. Rule as the data show it: active = growth inhibition above about 70%; inactive = the rest.
# Columns and labels:
# [1] = NCI Yeast Anticancer Drug Screen. Data for the rad52 strain (AID 147);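 also: 0% = growth of vehicle-treated control cultures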; conditions: S. cerevisiae rad52 mutant growth inhibition, active compounds read high
# Summary of the method: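 Growth of repair-deficient yeast cells was compared between compound-treated and vehicle-treated cultures to give percent inhibition.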
# [2] = NCI Yeast Anticancer Drug Screen. Data for the wt1 strain (AID 149);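 also: 0% = growth of vehicle-treated wt1 cultures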; conditions: S. cerevisiae wt1 strain (SPY 50644) growth inhibition, active compounds read high
# Summary of the method: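 Growth inhibition read against vehicle controls after compound exposure of the wt1 yeast strain.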
# [3] = NCI Yeast Anticancer Drug Screen. Data for the rad50EPP+ strain (AID 151);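 also: 0% = growth of vehicle-treated control cultures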; conditions: S. cerevisiae rad50 mutant strain, active compounds read high
# Summary of the method: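 Measured: growth inhibition of rad50EPP+ yeast. Reference: vehicle-treated controls. Screen uses strains with defined genetic alterations in DNA damage repair or cell cycle control.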
# [4] = NCI Yeast Anticancer Drug Screen. Data for the mgt1 strain (AID 153); conditions: S. cerevisiae mgt1 mutant growth inhibition, active compounds read high
# Summary of the method: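 Compounds were applied to mgt1 mutant yeast, and growth was then compared against vehicle-treated control cultures to give percent inhibition.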
# [5] = NCI Yeast Anticancer Drug Screen. Data for the rad50 strain (AID 155);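 also: 0% = growth of vehicle-only cultures of the same strain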; conditions: S. cerevisiae rad50 strain growth inhibition, active compounds read high
# Summary of the method: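 Readout: growth inhibition relative to vehicle-treated cultures. Compound exposure was carried out in a genetically defined yeast strain deficient in DNA damage repair.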
# [6] = NCI Yeast Anticancer Drug Screen. Data for the mec2-1 strain (AID 157); conditions: S. cerevisiae mec2-1 strain, active compounds read high
# Summary of the method: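 Compounds were applied to mec2-1 yeast cells. Their growth was then compared with that of vehicle-treated cultures to give growth inhibition.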
# [7] = NCI Yeast Anticancer Drug Screen. Data for the rad14 strain (AID 159);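 also: 0% = growth of vehicle-treated control cultures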; conditions: S. cerevisiae rad14 strain growth inhibition, active compounds read high
# Summary of the method: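 Growth inhibition vs vehicle controls; genetically altered yeast strain (DNA damage repair defect) treated with test compounds.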
# [8] = NCI Yeast Anticancer Drug Screen. Data for the sgs1 mgt1 strain (AID 161);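 also: 0% = growth of cultures given vehicle only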; conditions: S. cerevisiae sgs1 mgt1 strain, active compounds read high
# Summary of the method: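 This yeast growth screen uses a strain with defined DNA-repair lesions; compound-treated growth is compared with vehicle-treated growth.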
# [9] = NCI Yeast Anticancer Drug Screen. Data for the CLN2oe strain (AID 163);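 also: 0% = growth of vehicle-only control cultures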; conditions: S. cerevisiae CLN2oe strain, active compounds read high
# Summary of the method: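 Cells of an engineered yeast line with disturbed cell-cycle regulation are treated with compound. Inhibition of growth is then calculated relative to the vehicle-treated reference.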
# [10] = NCI Yeast Anticancer Drug Screen. Data for the cln2 rad14 strain (AID 165);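 also: 0% = growth equal to vehicle treated cultures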; conditions: S. cerevisiae cln2 rad14 strain, active compounds read high
# Summary of the method: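 Strain: cln2 rad14 yeast, altered in cell cycle control and DNA damage repair. Read-out: growth inhibition vs vehicle.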
# [11] = NCI Yeast Anticancer Drug Screen. Data for the bub3 strain (AID 167); conditions: S. cerevisiae bub3 mutant strain, active compounds read high
# Summary of the method: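 Readout: yeast growth inhibition, expressed relative to vehicle-only wells. The test organism is a mutant strain from a panel with lesions in DNA repair or checkpoint genes.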
# [12] = NCI Yeast Anticancer Drug Screen. Data for the wt2 strain (AID 169);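 also: 0% = growth of vehicle-treated yeast cultures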; conditions: S. cerevisiae wt2 strain growth inhibition, active compounds read high
# Summary of the method: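 Growth of compound-treated yeast is measured and expressed as inhibition relative to vehicle-only controls.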
# [13] = NCI Yeast Anticancer Drug Screen. Data for the mlh1 strain (AID 171);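 also: 0% = growth of vehicle-treated control cultures of the same strain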; conditions: S. cerevisiae mlh1 strain growth inhibition, active compounds read high
# Summary of the method: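 Test agents were incubated with yeast bearing a defined DNA damage repair or cell cycle control alteration; values are growth inhibition normalised to vehicle-treated cultures.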
# [14] = NCI Yeast Anticancer Drug Screen. Data for the sgs1 strain (AID 173);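 also: 0% = growth of vehicle-only control cultures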; conditions: S. cerevisiae sgs1 mutant, active compounds read high
# Summary of the method: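 Strain with an altered DNA repair or cell cycle pathway exposed to compound. Growth then measured. Value = inhibition versus vehicle control.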
# [15] = NCI Yeast Anticancer Drug Screen. Data for the mlh1 rad18 strain (AID 175); conditions: S. cerevisiae mlh1 rad18 strain growth inhibition, active compounds read high
# Summary of the method: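 A repair-deficient yeast strain is exposed to test compound, and growth is scored relative to vehicle-treated controls.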
# [16] = NCI Yeast Anticancer Drug Screen. Data for the rad18 strain (AID 177); conditions: S. cerevisiae rad18 mutant growth inhibition, active compounds read high
# Summary of the method: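 DNA-repair-defective yeast; compound treatment; growth inhibition scored against vehicle.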
# [17] = at 5.0 µM (retest, dose inferred, filed as 0.5)
# [18] = at 50.0 µM (retest, dose inferred, filed as 5.0)
structure (smiles),measurement,setting,value
COc1cc2c(cc1[N+](=O)[O-])C(=O)C(Br)(Br)CCC2,growth inhibition,[1]; at 1.2 µM,39%
same,growth inhibition,[1]; at 3.7 µM,63%
same,growth inhibition,[1]; at 11.0 µM,98% (active)
same,growth inhibition,[1]; at 33.0 µM,99% (active)
same,growth inhibition,[1]; at 100.0 µM,94% (active)
same,growth inhibition,[2]; at 1.2 µM,38%
same,growth inhibition,[2]; at 3.7 µM,50%
same,growth inhibition,[2]; at 11.0 µM,91% (active)
same,growth inhibition,[2]; at 33.0 µM,99% (active)
same,growth inhibition,[2]; at 100.0 µM,98% (active)
same,growth inhibition,[3]; at 1.2 µM,40%
same,growth inhibition,[3]; at 3.7 µM,73% (active)
same,growth inhibition,[3]; at 11.0 µM,99% (active)
same,growth inhibition,[3]; at 33.0 µM,100% (active)
same,growth inhibition,[3]; at 100.0 µM,96% (active)
same,growth inhibition,[4]; at 1.2 µM,50%
same,growth inhibition,[4]; at 3.7 µM,73% (active)
same,growth inhibition,[4]; at 11.0 µM,100% (active)
same,growth inhibition,[4]; at 33.0 µM,99% (active)
same,growth inhibition,[4]; at 100.0 µM,97% (active)
same,growth inhibition,[5]; at 1.2 µM,42%
same,growth inhibition,[5]; at 3.7 µM,50%
same,growth inhibition,[5]; [17],8%
same,growth inhibition,[5]; at 11.0 µM,97% (active)
same,growth inhibition,[5]; at 33.0 µM,99% (active)
same,growth inhibition,[5]; [18],98% (active)
same,growth inhibition,[5]; at 50.0 µM,91.2% (active)
same,growth inhibition,[5]; at 100.0 µM,95% (active)
same,growth inhibition,[6]; at 1.2 µM,35%
same,growth inhibition,[6]; at 3.7 µM,41%
same,growth inhibition,[6]; [17],31%
same,growth inhibition,[6]; at 11.0 µM,99% (active)
same,growth inhibition,[6]; at 33.0 µM,100% (active)
same,growth inhibition,[6]; [18],100% (active)
same,growth inhibition,[6]; at 50.0 µM,93.5% (active)
same,growth inhibition,[6]; at 100.0 µM,96% (active)
same,growth inhibition,[7]; at 1.2 µM,33%
same,growth inhibition,[7]; at 3.7 µM,44%
same,growth inhibition,[7]; at 11.0 µM,99% (active)
same,growth inhibition,[7]; at 33.0 µM,100% (active)
same,growth inhibition,[7]; at 100.0 µM,96% (active)
same,growth inhibition,[8]; [17],49%
same,growth inhibition,[8]; [18],100% (active)
same,growth inhibition,[8]; at 50.0 µM,90% (active)
same,growth inhibition,[9]; at 1.2 µM,21%
same,growth inhibition,[9]; at 3.7 µM,21%
same,growth inhibition,[9]; at 11.0 µM,55%
same,growth inhibition,[9]; at 33.0 µM,98% (active)
same,growth inhibition,[9]; at 100.0 µM,93% (active)
same,growth inhibition,[10]; [17],25%
same,growth inhibition,[10]; [18],98% (active)
same,growth inhibition,[10]; at 50.0 µM,90% (active)
same,growth inhibition,[11]; at 1.2 µM,9%
same,growth inhibition,[11]; at 3.7 µM,36%
same,growth inhibition,[11]; [17],42%
same,growth inhibition,[11]; at 11.0 µM,98% (active)
same,growth inhibition,[11]; at 33.0 µM,99% (active)
same,growth inhibition,[11]; [18],99% (active)
same,growth inhibition,[11]; at 50.0 µM,90% (active)
same,growth inhibition,[11]; at 100.0 µM,92% (active)
same,growth inhibition,[12]; at 1.2 µM,6%
same,growth inhibition,[12]; at 3.7 µM,11%
same,growth inhibition,[12]; at 11.0 µM,90% (active)
same,growth inhibition,[12]; at 33.0 µM,99% (active)
same,growth inhibition,[12]; at 100.0 µM,95% (active)
same,growth inhibition,[13]; at 1.2 µM,50%
same,growth inhibition,[13]; at 3.7 µM,73% (active)
same,growth inhibition,[13]; at 11.0 µM,100% (active)
same,growth inhibition,[13]; at 33.0 µM,99% (active)
same,growth inhibition,[13]; at 100.0 µM,97% (active)
same,growth inhibition,[14]; at 1.2 µM,38%
same,growth inhibition,[14]; at 3.7 µM,45%
same,growth inhibition,[14]; at 11.0 µM,83% (active)
same,growth inhibition,[14]; at 33.0 µM,99% (active)
same,growth inhibition,[14]; at 100.0 µM,97% (active)
same,growth inhibition,[15]; [17],18%
same,growth inhibition,[15]; [18],99% (active)
same,growth inhibition,[15]; at 50.0 µM,90.8% (active)
same,growth inhibition,[16]; at 1.2 µM,33%
same,growth inhibition,[16]; at 3.7 µM,64%
same,growth inhibition,[16]; at 11.0 µM,96% (active)
same,growth inhibition,[16]; at 33.0 µM,99% (active)
same,growth inhibition,[16]; at 100.0 µM,95% (active)
CCCCCCCCCCCC(=O)N(C)C,growth inhibition,[1]; at 1.2 µM,-12%
same,growth inhibition,[1]; at 3.7 µM,-6%
same,growth inhibition,[1]; at 11.0 µM,-19%
same,growth inhibition,[1]; at 33.0 µM,30%
same,growth inhibition,[1]; at 100.0 µM,98% (active)
same,growth inhibition,[2]; at 1.2 µM,-15%
same,growth inhibition,[2]; at 3.7 µM,-13%
same,growth inhibition,[2]; at 11.0 µM,-14%
same,growth inhibition,[2]; at 33.0 µM,-14%
same,growth inhibition,[2]; at 100.0 µM,99% (active)
same,growth inhibition,[3]; at 1.2 µM,5%
same,growth inhibition,[3]; at 3.7 µM,18%
same,growth inhibition,[3]; at 11.0 µM,20%
same,growth inhibition,[3]; at 33.0 µM,47%
same,growth inhibition,[3]; at 100.0 µM,90% (active)
same,growth inhibition,[4]; at 1.2 µM,7%
same,growth inhibition,[4]; at 3.7 µM,3%
same,growth inhibition,[4]; at 11.0 µM,18%
same,growth inhibition,[4]; at 33.0 µM,23%
same,growth inhibition,[4]; at 100.0 µM,99% (active)
same,growth inhibition,[5]; at 1.2 µM,-2%
same,growth inhibition,[5]; at 3.7 µM,-5%
same,growth inhibition,[5]; [17],38%
same,growth inhibition,[5]; at 11.0 µM,-18%
same,growth inhibition,[5]; at 33.0 µM,29%
same,growth inhibition,[5]; [18],92% (active)
same,growth inhibition,[5]; at 50.0 µM,90.5% (active)
same,growth inhibition,[5]; at 100.0 µM,98% (active)
same,growth inhibition,[6]; at 1.2 µM,-34%
same,growth inhibition,[6]; at 3.7 µM,-24%
same,growth inhibition,[6]; [17],42%
same,growth inhibition,[6]; at 11.0 µM,-27%
same,growth inhibition,[6]; at 33.0 µM,34%
same,growth inhibition,[6]; [18],96% (active)
same,growth inhibition,[6]; at 50.0 µM,92.7% (active)
same,growth inhibition,[6]; at 100.0 µM,98% (active)
same,growth inhibition,[7]; at 1.2 µM,7%
same,growth inhibition,[7]; at 3.7 µM,2%
same,growth inhibition,[7]; at 11.0 µM,12%
same,growth inhibition,[7]; at 33.0 µM,34%
same,growth inhibition,[7]; at 100.0 µM,99% (active)
same,growth inhibition,[8]; [17],-2%
same,growth inhibition,[8]; [18],98% (active)
same,growth inhibition,[8]; at 50.0 µM,93.2% (active)
same,growth inhibition,[9]; at 1.2 µM,2%
same,growth inhibition,[9]; at 3.7 µM,19%
same,growth inhibition,[9]; at 11.0 µM,2%
same,growth inhibition,[9]; at 33.0 µM,0%
same,growth inhibition,[9]; at 100.0 µM,98% (active)
same,growth inhibition,[10]; [17],31%
same,growth inhibition,[10]; [18],98% (active)
same,growth inhibition,[10]; at 50.0 µM,91.5% (active)
same,growth inhibition,[11]; at 1.2 µM,3%
same,growth inhibition,[11]; at 3.7 µM,-28%
same,growth inhibition,[11]; [17],-4%
same,growth inhibition,[11]; at 11.0 µM,3%
same,growth inhibition,[11]; at 33.0 µM,18%
same,growth inhibition,[11]; [18],97% (active)
same,growth inhibition,[11]; at 50.0 µM,92% (active)
same,growth inhibition,[11]; at 100.0 µM,98% (active)
same,growth inhibition,[12]; at 1.2 µM,-6%
same,growth inhibition,[12]; at 3.7 µM,-11%
same,growth inhibition,[12]; at 11.0 µM,-11%
same,growth inhibition,[12]; at 33.0 µM,29%
same,growth inhibition,[12]; at 100.0 µM,99% (active)
same,growth inhibition,[13]; at 1.2 µM,-32%
same,growth inhibition,[13]; at 3.7 µM,-35%
same,growth inhibition,[13]; at 11.0 µM,-26%
same,growth inhibition,[13]; at 33.0 µM,-28%
same,growth inhibition,[13]; at 100.0 µM,98% (active)
same,growth inhibition,[14]; at 1.2 µM,-18%
same,growth inhibition,[14]; at 3.7 µM,-8%
same,growth inhibition,[14]; at 11.0 µM,-13%
same,growth inhibition,[14]; at 33.0 µM,34%
same,growth inhibition,[14]; at 100.0 µM,98% (active)
same,growth inhibition,[15]; [17],41%
same,growth inhibition,[15]; [18],94% (active)
same,growth inhibition,[15]; at 50.0 µM,91% (active)
same,growth inhibition,[16]; at 1.2 µM,-9%
same,growth inhibition,[16]; at 3.7 µM,-4%
same,growth inhibition,[16]; at 11.0 µM,-7%
same,growth inhibition,[16]; at 33.0 µM,15%
same,growth inhibition,[16]; at 100.0 µM,98% (active)
